Laboratory results as given in PubChem BioAssay (Tox21).
Records with an inconclusive call do not appear. The source made the active and inactive calls. Calls come from the whole dose curve; as a rule, active = well fitted curve in the direction sought with a large enough effect in the repeat runs; inconclusive = weak or mixed curves; inactive = no such curve, though single readings can be large; an effect the other way counts as inactive or inconclusive.

How the values were obtained:
[1] = A CellTox Green Cytotoxicity Assay to monitor cytotoxicity in HEK293 cells - 40 hour (AID 1224871); note: nearly all actives have a fitted effect of over 45% in size; note: potency is the fitted concentration of half-maximal effect
In short: (§1)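 Fluorescence from a DNA-binding dye excluded by viable cells was measured repeatedly in the same HEK293 wells (600 cells/well) during continuous compound exposure at 37 C. Each assay gives one read point: 0, 8, 16, 24, 32 or 40 h.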

[2] = qHTS RealTime-Glo MT Cell Viability Assay in HEK293 cells - 16 hour (AID 1224872); note: nearly all actives have a fitted effect of over 50% in size; note: potency is the fitted concentration of half-maximal effect
In short: (§2)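 HEK293 cells were seeded at 600 cells/well together with NanoLuc luciferase and cell-permeant prosubstrate, preincubated 5 h at 37 C/5% CO2, then given compound in DMSO by pintool. Luminescence from viable-cell prosubstrate reduction was read repeatedly over 40 h.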

[3] = qHTS RealTime-Glo MT Cell Viability Assay in HEK293 cells - 40 hour (AID 1224874); settings: RealTime-Glo luminescence; max response: active compounds read low; note: nearly all actives have a fitted effect of over 50% in size; note: potency is the fitted concentration of half-maximal effect
In short: (§3)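 Luminescence, which tracks viable cell number through reduction of the prosubstrate to a NanoLuc substrate, was read over continuous 37 C culture. Cells (600/well) were premixed with reagent and rested 5 h before 23 nL of compound in DMSO was pinned.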

[4] = A CellTox Green Cytotoxicity Assay to monitor cytotoxicity in HEK293 cells - 24 hour (AID 1224875); note: nearly all actives have a fitted effect of over 45% in size; note: potency is the fitted concentration of half-maximal effect
In short: as §1

[5] = A CellTox Green Cytotoxicity Assay to monitor cytotoxicity in HepG2 cells - 16 hour (AID 1224876); note: nearly all actives have a fitted effect of over 45% in size; note: potency is the fitted concentration of half-maximal effect
In short: (§4)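 Real-time cytotoxicity: fluorescence of a cell-impermeant cyanine dye binding DNA of dead HepG2 cells, measured repeatedly (0–40 h) during compound exposure at 37 C. Cells seeded 600/well with reagent, dosed after 5 h.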

[6] = A CellTox Green Cytotoxicity Assay to monitor cytotoxicity in HepG2 cells - 24 hour (AID 1224878); note: nearly all actives have a fitted effect of over 45% in size; note: potency is the fitted concentration of half-maximal effect
In short: as §4

[7] = A CellTox Green Cytotoxicity Assay to monitor cytotoxicity in HepG2 cells - 40 hour (AID 1224879); note: nearly all actives have a fitted effect of over 40% in size; note: potency is the fitted concentration of half-maximal effect
In short: as §4

[8] = qHTS RealTime-Glo MT Cell Viability Assay in HEK293 cells - 0 hour (AID 1224880)
In short: as §3

[9] = A CellTox Green Cytotoxicity Assay to monitor cytotoxicity in HEK293 cells - 32 hour (AID 1224881); note: nearly all actives have a fitted effect of over 40% in size; note: potency is the fitted concentration of half-maximal effect
In short: as §1

[10] = A CellTox Green Cytotoxicity Assay to monitor cytotoxicity in HepG2 cells - 0 hour (AID 1224882); note: nearly all actives have a fitted effect of over 35% in size
In short: as §4

[11] = A CellTox Green Cytotoxicity Assay to monitor cytotoxicity in HepG2 cells - 32 hour (AID 1224883); note: nearly all actives have a fitted effect of over 50% in size; note: potency is the fitted concentration of half-maximal effect
In short: as §4

[12] = A CellTox Green Cytotoxicity Assay to monitor cytotoxicity in HEK293 cells - 8 hour (AID 1224884); note: nearly all actives have a fitted effect of over 35% in size; note: potency is the fitted concentration of half-maximal effect
In short: as §1

[13] = qHTS RealTime-Glo MT Cell Viability Assay in HepG2 cells - 16 hour (AID 1224885); note: nearly all actives have a fitted effect of over 50% in size; note: potency is the fitted concentration of half-maximal effect
In short: (§5)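 HepG2 cells were seeded at 600 cells/well together with NanoLuc luciferase and a cell-permeant prosubstrate, preincubated 5 h at 37 C/5% CO2, then pin-dosed with compounds in DMSO. Nonlytic luminescence from viable cells was read at each time point.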

[14] = qHTS RealTime-Glo MT Cell Viability Assay in HEK293 cells - 8 hour (AID 1224887); note: nearly all actives have a fitted effect of over 50% in size; note: potency is the fitted concentration of half-maximal effect
In short: as §3

[15] = A CellTox Green Cytotoxicity Assay to monitor cytotoxicity in HEK293 cells - 16 hour (AID 1224888); note: nearly all actives have a fitted effect of over 35% in size; note: potency is the fitted concentration of half-maximal effect
In short: as §1

[16] = qHTS RealTime-Glo MT Cell Viability Assay in HepG2 cells - 0 hour (AID 1224889); note: nearly all actives have a fitted effect of over 50% in size
In short: as §5

[17] = A CellTox Green Cytotoxicity Assay to monitor cytotoxicity in HepG2 cells - 8 hour (AID 1224890); note: nearly all actives have a fitted effect of over 45% in size; note: potency is the fitted concentration of half-maximal effect
In short: as §4

[18] = qHTS RealTime-Glo MT Cell Viability Assay in HEK293 cells - 24 hour (AID 1224886); note: nearly all actives have a fitted effect of over 50% in size; note: potency is the fitted concentration of half-maximal effect
In short: as §2

[19] = qHTS RealTime-Glo MT Cell Viability Assay in HepG2 cells - 32 hour (AID 1224877); note: nearly all actives have a fitted effect of over 55% in size; note: potency is the fitted concentration of half-maximal effect
In short: as §5

[20] = qHTS RealTime-Glo MT Cell Viability Assay in HepG2 cells - 8 hour (AID 1224873); note: nearly all actives have a fitted effect of over 55% in size
In short: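 HepG2 cells mixed with RealTime-Glo MT reagents (NanoLuc plus cell-permeant prosubstrate) were seeded at 600 cells/well, incubated 5 h at 37 C/5% CO2, then pinned with compounds in DMSO; nonlytic luminescence tracked viability during 40 h treatment.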
% is set by controls: 0 for no effect and ±100 for the full control effect.

O=Cc1ccccc1
inactive: Potency [1] | Potency [2] | max response [3] 19.9% | Potency [4] | Potency [5] | Potency [6] | Potency [7] | Potency [8] | Potency [9] | Potency [10] | Potency [11] | Potency [12] | Potency [13] | Potency [14] | Potency [15] | Potency [16] | Potency [17]

O=S1(=O)OCC2C(CO1)C1(Cl)C(Cl)=C(Cl)C2(Cl)C1(Cl)Cl (stereo unspecified)
inactive: Potency [4] | Potency [5] | Potency [6] | Potency [8] | Potency [10] | Potency [12] | Potency [15] | Potency [16] | Potency [17]
active: Potency [1] 49 µM | Potency [2] 19.5 µM | Potency [3] 21.9 µM | Potency [18] 19.5 µM

CC(=O)[O-].CC(=O)[O-].[Co+2]
inactive: Potency [1] | Potency [2] | max response [3] 8.26% | Potency [4] | Potency [5] | Potency [6] | Potency [7] | Potency [8] | Potency [9] | Potency [10] | Potency [11] | Potency [13] | Potency [18] | Potency [14] | Potency [15] | Potency [16]

O=[N+]([O-])c1ccccc1-c1ccccc1
inactive: Potency [1] | Potency [2] | Potency [4] | Potency [5] | Potency [6] | Potency [8] | Potency [9] | Potency [10] | Potency [11] | Potency [12] | Potency [13] | Potency [14] | Potency [15] | Potency [16]

Nc1c(Cl)c(Cl)c(Cl)c(Cl)c1Cl
inactive: Potency [1] | Potency [2] | max response [3] -2.22% | Potency [4] | Potency [19] | Potency [8] | Potency [9] | Potency [12] | Potency [13] | Potency [14] | Potency [16]

CC(C)Br
inactive: Potency [1] | Potency [20] | Potency [4] | Potency [5] | Potency [19] | Potency [6] | Potency [7] | Potency [8] | Potency [9] | Potency [10] | Potency [11] | Potency [12] | Potency [13] | Potency [18] | Potency [15] | Potency [17]

COP(=O)(OC)O/C(=C\Cl)c1cc(Cl)c(Cl)cc1Cl
inactive: Potency [1] | Potency [2] | max response [3] 0.507% | Potency [4] | Potency [5] | Potency [8] | Potency [9] | Potency [10] | Potency [12] | Potency [14] | Potency [15]

CCC(C)Br (stereo unspecified)
inactive: Potency [1] | Potency [2] | Potency [4] | Potency [5] | Potency [19] | Potency [6] | Potency [7] | Potency [8] | Potency [9] | Potency [10] | Potency [11] | Potency [13] | Potency [18] | Potency [14] | Potency [15] | Potency [16] | Potency [17]

c1ccc2c(c1)cc1ccc3cccc4ccc2c1c34
active: Potency [11] 7.05 µM
inactive: Potency [1] | Potency [20] | max response [3] -10.6% | Potency [4] | Potency [5] | Potency [19] | Potency [6] | Potency [8] | Potency [9] | Potency [10] | Potency [12] | Potency [13] | Potency [15] | Potency [16] | Potency [17]

N#Cc1c[nH]cc1-c1cccc2c1OC(F)(F)O2
active: Potency [3] 6.16 µM | Potency [7] 13.8 µM
inactive: Potency [1] | Potency [20] | Potency [4] | Potency [5] | Potency [19] | Potency [6] | Potency [8] | Potency [9] | Potency [10] | Potency [12] | Potency [13] | Potency [15] | Potency [16] | Potency [17]

O=C(NC(=O)c1ccccc1Cl)Nc1ccc(OC(F)(F)F)cc1
inactive: Potency [1] | Potency [20] | Potency [4] | Potency [5] | Potency [19] | Potency [6] | Potency [7] | Potency [8] | Potency [9] | Potency [10] | Potency [11] | Potency [12] | Potency [13] | Potency [14] | Potency [15] | Potency [16] | Potency [17]

CC(=O)[O-].CC(=O)[O-].CC(=O)[O-].[Cr+3]
inactive: Potency [1] | Potency [2] | max response [3] -0.681% | Potency [4] | Potency [5] | Potency [19] | Potency [6] | Potency [8] | Potency [9] | Potency [10] | Potency [11] | Potency [12] | Potency [13] | Potency [14] | Potency [15] | Potency [16] | Potency [17]

C=C(C)C(=O)[O][Sn]([CH2]CCC)([CH2]CCC)[CH2]CCC
active: Potency [1] 0.436 µM | Potency [2] 0.389 µM | Potency [4] 2.19 µM | Potency [5] 0.49 µM | Potency [19] 0.245 µM | Potency [6] 0.616 µM | Potency [7] 0.389 µM | Potency [9] 0.49 µM | Potency [11] 0.616 µM | Potency [12] 11 µM | Potency [13] 0.436 µM | Potency [18] 0.309 µM | Potency [14] 0.776 µM | Potency [15] 8.71 µM | Potency [17] 0.871 µM
inactive: Potency [8] | Potency [10] | Potency [16]

CC(=O)[O][Sn]([c]1ccccc1)([c]1ccccc1)[c]1ccccc1
active: Potency [1] 0.219 µM | Potency [2] 0.049 µM | Potency [3] 0.0347 µM | Potency [4] 0.245 µM | Potency [9] 0.219 µM | Potency [12] 0.347 µM | Potency [14] 0.123 µM | Potency [15] 0.347 µM | Potency [17] 13.8 µM
inactive: Potency [8] | Potency [10]

[Cl][Hg][c]1ccccc1
inactive: Potency [8] | Potency [10] | Potency [12] | Potency [15]
active: Potency [1] 1.23 µM | Potency [2] 1.38 µM | Potency [3] 1.1 µM | Potency [4] 2.19 µM | Potency [5] 2.75 µM | Potency [6] 3.47 µM | Potency [7] 2.19 µM | Potency [9] 2.19 µM | Potency [11] 2.45 µM | Potency [13] 2.75 µM | Potency [18] 1.23 µM | Potency [14] 1.95 µM
